Records with an inconclusive call do not appear. Active and inactive are the calls of the source. Calls come from the whole dose curve; as a rule, active = well fitted inhibition curve with a large enough effect; inconclusive = small, poorly fitted or top-dose-only effect; inactive = flat fitted curve, though single readings scatter.
molecular target: Calcium and integrin-binding protein 1 (Homo sapiens) (UniProt Q99828); test: Primary qHTS for Identification of Calcium Integrin Binding Protein 1 (CIB1) Competitor (AID 1508620); settings: CIB1-GST / FITC-alphaIIb peptide fluorescence polarization; series mostly up to 57.7 µM; activity change, negative = inhibition: at the top concentration; note: top concentration of the series differs between compounds
Sequence (Q99828 whole entry, looked up): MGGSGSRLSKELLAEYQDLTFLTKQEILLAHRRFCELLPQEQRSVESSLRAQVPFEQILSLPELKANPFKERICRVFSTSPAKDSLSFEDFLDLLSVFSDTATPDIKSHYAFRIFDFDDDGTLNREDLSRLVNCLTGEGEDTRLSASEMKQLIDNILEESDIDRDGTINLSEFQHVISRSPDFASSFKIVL
How it was run: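 Fluorescence polarization competition: GST-tagged CIB1 (1 uM final) preincubated with compound 15 min at room temperature, then FITC-labelled alphaIIb peptide (100 nM final) added. After 15 min at room temperature, polarization read at Ex 480/Em 540.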
% is set by controls: 0 for no effect and ±100 for the full control effect.

| SMILES | Potency | activity change, negative = inhibition |
| --- | --- | --- |
| CC(C)C(=O)Oc1ccc(CO)cc1[C@H](CCN(C(C)C)C(C)C)c1ccccc1 | inactive |  |
| CC1(C)Cc2c(sc(NC(=S)NC(=O)c3ccccc3)c2C(=O)O)CO1 |  | -1.94% (inactive) |
| N#CC(=C(N)Sc1ccccc1N)C(C#N)=C(N)Sc1ccccc1N |  | -22.5% (inactive) |

Source: PubChem BioAssay (NCATS)
